Only some compounds are listed: those with a hit (about 19% of all), similar ones and a draw of the others.
TDP1 cell CPT: growth inhibition of DT40 Tdp1-/-;hTDP1 cells with camptothecin (screen for TDP1 inhibitors); chicken DT40 Tdp1-/-;hTDP1 cells + 20 nM CPT, ATP luminescence, 48 h; Potency, µM (doses to about 46.2 µM), for inactives: at the highest dose activity change, negative = growth inhibition, most hits filed as inhibitors; actives 12% (n = 420,000); AID 686979; also: potency is read from the fitted curve at half-maximal effect; nearly all actives have a fitted effect of over 55% in size
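Chicken DT40 Tdp1-/- cells stably complemented with human TDP1 were seeded at 400 cells/well in medium containing 20 nM camptothecin, exposed to pin-transferred compounds, and grown at 37 °C for at least 48 hr. Viability was read as ATP luminescence.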
IL-1B inflam inh: inhibitors of inflammasome signaling (IL-1 beta secretion); THP-1 LPS/ATP IL-1B secretion, AlphaLISA, 16 h; stronger effect = lower value; activity change, % at 57.5 µM; actives 4.7% (n = 360,000); in the data active = activity change below about -50%; inconclusive = mostly about -30% to -49%
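THP-1 cells pretreated 1 hr with compounds (up to 57.5 uM final), then stimulated with LPS (250 ng/mL final) plus ATP (1.25 mM final); secreted IL-1B measured by AlphaLISA after 16 hr, decreased signal indicating inhibition.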
HT1080 IDH1KD tx: HT-1080 IDH1 knockdown cell toxicity (counter line); AID 686971; Potency, µM (top dose mostly 46.1 µM), for the others: top-dose activity, negative = toxicity, usual class: cytotoxic; HT-1080 IDH1 knockdown viability, ATP luminescence, 48 h; actives 2% (n = 360,000);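 also: potency is read from the fitted curve at half-maximal effect; 0% = DMSO wells and -100% = cell-free medium wells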
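Using the IDH1-knockdown HT-1080 line run in the same batch and compound series as the NT line, viability after 48 h at 37 °C was determined by CellTiter-Glo luminescence and expressed as % activity.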
TDP1 cell noCPT: qHTS for Inhibitors of human tyrosyl-DNA phosphodiesterase 1 (TDP1): qHTS in cells in absence of CPT | actives 15% (n = 420,000) | DT40 Tdp1-/- hTDP1 cells, no CPT, ATP luminescence, 48 h | Potency, µM (highest dose often 46.2 µM), for inactives: at the top dose activity change, negative = growth inhibition, usual class: inhibitors | AID 686978, 2013; also: potency is read from the fitted curve at half-maximal effect; nearly all actives have a fitted effect of over 55% in size
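Stably hTDP1-transfected Tdp1-null chicken DT40 cells were treated with library compounds minus camptothecin and grown for at least 48 hr at 37 °C, after which cellular ATP was quantified by luminescence.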
HT1080NT lethal: kills 2HG-producing HT-1080-NT fibrosarcoma cells; HT-1080-NT fibrosarcoma viability, CellTiter-Glo ATP luminescence, 48 h; Potency, µM (highest dose often 46.1 µM), for inactives: top-dose activity, negative = less viability, actives largely listed as cytotoxic; actives 1.6% (n = 360,000); AID 686970;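 also: NT is the 2HG producing partner of a matched IDH1 knockdown line; potency is read from the fitted curve at half-maximal effect; 0% = DMSO-treated cells and -100% = media-only wells without cells; nearly all actives have a fitted effect of over 55% in size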
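Viability of the 2HG-overproducing fibrosarcoma line after 48 hours of compound exposure at 37 degrees C was determined by luminescence with CellTiter-Glo, and concentration-effect curves were then fitted and categorized.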
An asterisk follows results filed as active; i = inactive; ? = inconclusive; . = no result shown; ! = not confirmed by another sample; [ ] = another dose, or the depositor's remark. Unless noted, calls follow the shape of the dose curve; as a rule, active = well fitted curve in the direction sought with a large enough effect; inconclusive = small, poorly fitted or top-dose-only effect, or another doubt; inactive = no such curve, though single readings can be large; an effect the other way counts as inactive or inconclusive. Unless noted, % is scaled to controls: 0 for no effect and ±100 for the full control effect.

SMILES | TDP1 cell CPT | IL-1B inflam inh | HT1080 IDH1KD tx | TDP1 cell noCPT | HT1080NT lethal
O=C(O)CSCC(=O)N1CCc2c([nH]c3ccccc23)C1C(F)(F)F (stereo not drawn) | 0.8% | -6.2 | 15.2% | -11.8% | ?
Cn1nc(-c2ccc(OCC(=O)Nc3ccccc3)cc2)c2ccccc2c1=O | 23.1µM* | -12.5 | -1.5% | 25.9µM* | 0.7%
CCC1CCc2nc3sc(C(=O)Nc4cccc(F)c4)c(N)c3cc2C1 (stereo not drawn) | 3.26µM* | . | . | 2.06µM* | .
Cc1nnc(NC(=O)CCSc2ccc(Cl)cc2)s1 | 7.5% | 0.0 | 6.0% | 20.6% | 8.1%
COc1ccccc1C(=O)NCC(c1ccco1)N1CCc2ccccc21 (stereo not drawn) | 14.6µM* | 1.0 | -5.1% | 23.1µM* | -1.3%
COc1ccc(-c2cc(-c3cccs3)nc(OC)c2C#N)cc1OC | ? | -8.5 | ? | 29.1µM* | ?
COc1ccccc1C(=O)NC(CCSC)C(=O)NCC(c1cccs1)N1CCOCC1 (stereo not drawn) | -22.0% | 0.8 | -7.4% | -23.5% | -1.4%
COc1ccc(N2CCN(C(=O)c3ccccc3NS(=O)(=O)c3ccc(C)cc3)CC2)cc1 | -29.9% | -1.5 | -7.3% | -18.0% | -3.3%
CCCCN(C)CCNC(=O)Cn1ncc2c3ccccc3n(CCC)c2c1=O | 23.1µM* | . | . | ? | .
CCc1ccc(OCC(=O)NC(NC(=S)Nc2ccccc2C)C(Cl)(Cl)Cl)cc1 (stereo not drawn) | ? | -15.1 | ? | ? | 16.4µM*
NS(=O)(=O)c1cc(C(=O)OCC(=O)Nc2ccccc2[N+](=O)[O-])ccc1Cl | 6.1% | 7.4 | -7.2% | 1.2% | -11.2%
O=c1[nH]c(N2CCN(c3ccccc3)CC2)nc2c1CCCC2 | ? | -15.0 | 2.7% | 23.1µM* | 2.7%
Cc1cccc(NS(=O)(=O)c2ccc(C)c(C(=O)NCc3ccccn3)c2)c1 | -23.0% | 0.1 | 0.4% | ? | -8.7%
CCOc1ccccc1NC(=S)NNS(=O)(=O)c1c(C)cc(C)cc1C | -9.8% | -0.3 | 6.8% | -13.4% | 9.0%
O=C(CSc1nc(-c2ccc(F)cc2)[nH]c1-c1ccc(F)cc1)Nc1ccc2c(c1)OCCO2 | 10.3µM* | . | . | 10.3µM* | .
CCOC(=O)c1c(C)[nH]c(C(=O)COc2ccc3ccc(=O)oc3c2)c1C | ? | -1.7 | 12.1% | -23.6% | 5.9%
C=CCOC(=O)C1=C(C)NC(C)=C(C(=O)OCC=C)C1c1ccco1 | ? | ? | -2.3% | ? | -10.3%
O=C(O)c1ccc(Nc2nc3c(s2)CCCC3)cc1 | 14.0% | 15.4 | -2.6% | -8.9% | -10.7%
O=C(c1cc(-c2ccc(Cl)cc2)on1)N(Cc1ccc(F)cc1)Cc1ccco1 | ? | . | . | 20.6µM* | .
Nc1nc(SCC(=O)Nc2ccc(OC(F)(F)F)cc2)[nH]c(=O)c1NC(=O)c1ccc(Br)o1 | 4.0% | i | 0.9% | 2.3% | -10.4%
Cc1c(C(=O)Nc2cccc(C(F)(F)F)c2)sc2nc3n(c(=O)c12)CCCC3 | 10.3µM* | . | . | 8.2µM* | .
O=C(NCCc1ccccn1)c1cnn(-c2ncc3c(n2)-c2ccccc2CC3)c1C1CC1 | -12.6%[9.04 µM] | . | . | ? | .
CCN(CC)CCNCc1cc(Br)ccc1OCC(=O)NCc1ccccc1 | -1.7% | -12.3 | -10.4% | 1.4% | -16.4%
CCNc1nc(NCC)n2c(SCC(=O)Nc3ccc(NC(C)=O)cc3)nnc2n1 | -13.8% | 18.5 | 11.6% | 4.9% | 0.3%
CCCCN1C[C@H](Cc2ccccc2)[C@@H](CC(=O)NCc2ccc(OC)cc2)C1=O | 17.8µM* | 12.5 | -4.2% | 22.4µM*! | -8.0%
SMILES | TDP1 cell CPT | IL-1B inflam inh | HT1080 IDH1KD tx | TDP1 cell noCPT | HT1080NT lethal
O=C(Cc1cccs1)NC(c1ccccc1)c1ccccc1 | -0.5% | -14.4 | 0.4% | -8.8% | -0.8%
O=C(CCS(=O)(=O)c1ccc(Br)s1)Nc1cc(C(F)(F)F)cc(C(F)(F)F)c1 | 14.6µM* | . | . | 20.6µM* | .
COc1ccc(C2NC(=O)N(C)C3=C2C(=O)N(c2ccccc2)C3)cc1 (stereo not drawn) | 0.6% | . | . | 0.2% | .
COc1ccccc1N1CCN(Cc2nc(-c3cc(OC)c(OC)c(OC)c3)no2)CC1 | 23.1µM* | . | . | 18.4µM* | .
COc1ccc(CC(=O)N2CCc3cc(OC)c(OC)cc3C2COc2ccc(F)cc2)cc1 (stereo not drawn) | 13µM* | . | . | 16.4µM* | .
O=C(Nc1cccc(-c2cnc3ccccc3n2)c1)c1cccc(NC(=O)c2ccco2)c1 | 6.51µM* | 59.8 | ? | 14.6µM* | ?
CCOC(=S)SCc1cn2ccccc2n1 | 0.0% | ? | -19.7% | -14.3% | -1.5%
CC(C)CCN(CC(=O)NCc1ccc(F)cc1)S(=O)(=O)c1ccccc1F | 23.1µM* | -79.6* | -3.5% | ? | -29.8%
O=C(N1CCOCC1)N1CCc2ccccc21 | -12.2% | -6.4 | -11.1% | 6.3% | -10.7%
Cc1cc(C)c(NC(=O)C2=COCCO2)c(C)c1 | 1.7% | 7.5 | 15.0% | -8.0% | 9.5%
CCCC(=O)Nc1ccc(C2C(=O)c3ccccc3C2=O)cc1 | 16.4µM* | -18.9 | -1.3% | ? | -9.4%
C=CCNc1nc2c(c(=O)n(C)c(=O)n2C)n1Cc1ccc(F)cc1 | 2.31µM* | 53.0 | -14.6% | 6.51µM* | -16.1%
COCCN(C(=S)Nc1ccccc1OC)C(C)c1cccs1 (stereo not drawn) | 23.1µM* | 7.4 | 19.2% | 29.1µM* | 5.7%
CO[C@H]1[C@H](NC(=O)c2ccco2)c2ccccc2C12CCN(Cc1cnn(-c3ccccc3)c1)CC2 | 11.0%[9.04 µM] | . | . | -17.7% | .
CCC1CCc2nc3sc(C(=O)Nc4ccc(F)cc4F)c(N)c3cc2C1 (stereo not drawn) | 8.2µM* | . | . | ? | .
Cn1nc(-c2ccc(OCC(=O)Nc3ccc(Cl)cc3)cc2)c2ccccc2c1=O | ? | . | . | 20.6µM* | .
COc1ccccc1P(=O)(c1ccccc1)c1ccccc1 | -20.5% | 6.8 | 7.0% | -7.4% | 8.9%
O=C(NCCc1ccccc1)C(=O)NCC(c1cccnc1)N1CCN(c2ccccc2)CC1 (stereo not drawn) | 20.6µM* | . | . | 16.4µM* | .
O=C(NCc1ccncc1)c1ccc(Oc2ccccc2)cc1 | 14.6µM* | -65.9* | -26.8% | 18.4µM* | -21.1%
CCc1ccc(NC(=O)Cn2c(=O)ccc3cc(S(=O)(=O)N4CCCC4)ccc32)cc1 | -14.0% | . | . | -1.8% | .
Cc1sc2ncnc(NCC(c3ccco3)N3CCCC3)c2c1C (stereo not drawn) | ? | 17.5 | 0.6% | ? | -18.6%
Cc1cccc(C)c1-n1nnnc1C(c1ccnc2ccccc12)N(C)Cc1ccccc1 (stereo not drawn) | ? | 24.3 | 10.6% | 16.4µM* | 9.1%
